A selection: hits, their analogues and other compounds. The true share with any hit is near 7.3%.
Rab9 prom act – activators of Rab9 promoter. 320,000 tested, 2.8% active. Potency, µM (top dose mostly 9.22 µM), for the others: top-dose activation, negative = inhibition, most hits filed as activators. Huh7 Rab9 promoter-luciferase reporter, luminescence, 24 h; further: % of control where 0% means no effect; nearly all actives have a fitted effect of over 60% in size
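Huh7 cells stably carrying Rab9 promoter–luciferase reporter, plated 1500 cells/well, compound added after 2 h and incubated 24 h at 37 °C; luciferase luminescence then read after 10 min with detection reagent.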
ELG1 genotoxic – inducers of genotoxicity in HEK293T ELG1-luciferase cells; HEK293T ELG1-luciferase reporter, luminescence, 16 h; AID 504466; Potency, µM (top dose mostly 46 µM), for the others: at the highest dose activity change, positive = activation, most hits filed as activators; 330,000 tested, 1.3% active; further: % of control where 0% means no effect; nearly all actives have a fitted effect of over 60% in size
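Genotoxicity was scored as increased ELG1-luciferase reporter signal, measured by ONE-Glo luminescence (30 min, room temperature). Compound or vehicle exposure of the HEK293T reporter cells lasted 16 hr at 37°C.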
Luc counter – counter-screen: inhibitors of Kinase-Glo firefly luciferase | Potency, µM (top dose mostly 38.3 µM), without a hit: top-dose activity change, negative = inhibition, most hits filed as inhibitors | Kinase-Glo luciferase, ATP luminescence, 8 min | Q27757 | 200,000 tested, 0.28% active; further: on the % scale 0 is the no-effect control and ±100 the full control effect; nearly all actives have a fitted effect of over 60% in size
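Substrate mix (final 50 mM imidazole pH 7.2, 50 mM KCl, 7 mM MgCl2, 10 uM ATP, 0.01% Tween 20, 0.05% BSA) plus pin-tool compound, then Kinase-Glo detection mix; 8 min ambient, luminescence read.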
FLuc counter – inhibits or activates purified firefly luciferase, miR-21 counter-screen; P08659; purified FLuc, Km substrates, luminescence inhibition; Potency, µM (top dose mostly 57.5 µM), for inactives: top-dose activity change, negative = inhibition, usual class: inhibitors; 360,000 tested, 6.9% active;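 further: plate controls were vehicle for no effect and reference inhibitor for full effect; nearly all actives have a fitted effect of over 55% in size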
Target sequence (P08659 whole entry, looked up): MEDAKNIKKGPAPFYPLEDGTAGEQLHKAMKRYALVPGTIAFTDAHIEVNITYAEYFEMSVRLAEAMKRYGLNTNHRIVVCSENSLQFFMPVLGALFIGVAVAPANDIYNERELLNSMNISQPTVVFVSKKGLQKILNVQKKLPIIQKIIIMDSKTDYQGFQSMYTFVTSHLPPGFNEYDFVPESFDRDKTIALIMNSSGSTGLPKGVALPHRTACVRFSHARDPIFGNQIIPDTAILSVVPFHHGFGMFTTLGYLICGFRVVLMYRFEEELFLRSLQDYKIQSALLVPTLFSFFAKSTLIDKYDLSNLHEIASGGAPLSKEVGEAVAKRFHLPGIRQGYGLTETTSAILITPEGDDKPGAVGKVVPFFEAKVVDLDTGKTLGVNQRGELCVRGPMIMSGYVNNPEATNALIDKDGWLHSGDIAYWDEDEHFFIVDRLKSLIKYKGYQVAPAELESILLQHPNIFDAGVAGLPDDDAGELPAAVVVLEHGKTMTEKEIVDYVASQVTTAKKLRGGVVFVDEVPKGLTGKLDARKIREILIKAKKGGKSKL
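Purified P. pyralis luciferase (10nM final) with 10uM D-luciferin and 10uM ATP (Km levels) in 50mM Tris acetate pH 7.5, 10mM Mg acetate, 0.01% Tween-20, 0.05% BSA; qHTS 6-point titration, ~60 µM downward; luminescence read.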
NPC1 promoter act – activators of NPC1 promoter | Huh7 NPC1 promoter luciferase reporter, 24 h | Potency, µM (top dose mostly 9.22 µM), inactives show at the top dose activation, most hits filed as activators | 320,000 tested, 2.4% active | AID 485313; further: % of control where 0% means no effect; nearly all actives have a fitted effect of over 60% in size
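Luminescence read-out of NPC1 promoter-driven luciferase in stably transfected Huh7 cells; compounds delivered in DMSO and left 24 h at 37C, 5% CO2, qHTS titration format.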
SMN2 splice enh – enhancers of SMN2 splice variant expression | HEK293 SMN2-luciferase splicing reporter, luminescence, 30-36 h | 210,000 tested, 2.8% active | Potency, µM (top dose mostly 46.1 µM), for inactives: at the highest dose activity change, positive = activation, usual class: activators; further: % of control where 0% means no effect; nearly all actives have a fitted effect of over 55% in size
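HEK293 cells carry an SMN2 minigene-luciferase reporter in which exon 7 inclusion puts luciferase in frame. Cells were seeded at 2000 cells/well, attached for 10-12 hours, then exposed to compounds for 30-36 hours at 37C before ONE-Glo luminescence.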
An asterisk follows results filed as active; u = inconclusive; x = not tested or not shown; [ ] = another dose, or the depositor's remark. The call rests on the fitted dose curve; in most records, active means well fitted curve in the direction sought with a large enough effect; inconclusive means small, poorly fitted or top-dose-only effect, or another doubt; inactive means no such curve, though single readings can be large; an effect the other way counts as inactive or inconclusive. Potency means the concentration at half of the fitted maximal effect.

SMILES	Rab9 prom act	ELG1 genotoxic	Luc counter	FLuc counter	NPC1 promoter act	SMN2 splice enh
CCOC(=O)c1c(Nc2cccc(O)c2)nnc(-c2ccccc2)c1-c1ccccc1	x	x	x	u	x	-10%
COc1ccc(C(=O)N/C(=C\c2ccccc2)C(=O)Nc2cccc(C(=O)O)c2)cc1	5%	-2%	x	-1%	-4%	x
CC(C)Oc1ccc(C(=O)Nc2nnc3n2CCS3)cc1	x	x	x	11µM*	x	x
COC(=O)Nc1ccc(S(=O)(=O)N2CCC(C(=O)N3CCC(C)CC3)CC2)cc1	20%	-1%	1%	-1%	-5%	-4%
O=c1[nH]c(S)c(/C=C2\C=Nc3ccccc32)s1	-2%	6%	x	15µM*	2%	x
Cc1ccc2oc(=O)c(/C=C(\O)c3ccccc3)nc2c1	-2%	-5%	2%	u	0%	15%
CC(C)CC(=O)Nc1cccc(-c2cn3cccnc3n2)c1	x	x	x	24µM*	x	x
Cc1cccc(C(=O)Oc2ccc(/C=N/NC(=O)c3ccccc3O)cc2)c1	27%	16%	-8%	13µM*	17%	5%[1.84 µM]
O=c1[nH]c(CSc2ccccn2)nc2c1cnn2-c1ccccc1	16%	2%	-4%	u	17%	-4%
COc1cc(-c2cc3n(C)c(C)c(CCC(=O)NCc4ccccc4)c(=O)n3n2)cc(OC)c1OC	x	x	x	6%	x	x
CN(C(=O)COC(=O)c1cc2ccccc2cc1O)c1ccccc1	x	0%	x	x	x	x
CCCCn1cnc2c(sc3nc4c(cc32)CSC(C)(C)C4)c1=O	1.1µM*	u	-2%	1.1µM*	0.63µM*	4µM*
CCOC(=O)c1[nH]c(C)c(C(=O)NCCC2=CCCCC2)c1C	u	u	-2%	-5%	27%	6%
CN(C)c1ccc(S(=O)(=O)NCC(=O)OCC(=O)NC(=O)C2CCCCC2)cc1[N+](=O)[O-]	-5%	-1%	x	2%	0%	x
C=CCSc1nc2ccccc2c(=O)[nH]1	-18%	7%	0%	-5%	1%	12%
COc1ccc(-c2noc(-c3ccccc3-c3ccccc3)n2)cc1	-7%	1%	0%	u	0%	-9%
O=C(OCC(=O)N1CCN(c2ccccc2)CC1)c1cnc(Cl)c(Cl)c1	-3%	-4%	3%	-9%	4%	-8%
COC(=O)c1ccc(COC(=O)C(CCS(C)(=O)=O)N2C(=O)c3ccccc3C2=O)cc1 (stereo unspecified)	1%	4%	5%	1%	1%	32%
CCCn1nnnc1NCc1cccc(OC)c1OCC	0%	-3%	x	2%	1%	x
O=C(Cc1cccs1)Nc1ccc(Cl)cc1	25%	1%	0%	u	15%	u
Cc1cc(C)c(C#N)c(SCc2nc3ccccc3c(=O)[nH]2)n1	u	8.2µM*	-2%	2.4µM*	u	0.79µM*
Cc1ccc(C)c2[nH]c(=O)c(CCNC(=O)c3ccco3)cc12	-10%	0%	1%	6%	-4%	-52%
O=C(NCc1ccccc1)c1ccc2nc(N3CCOCC3)sc2c1	20%	9%	x	u	1%	x
CCOC(=O)c1ccc(NC(=O)Nc2ccc(F)cc2)cc1	18%	10%	-4%	11µM*	20%	4%
O=C(CNc1cccc(Cl)c1)c1ccc(Br)cc1	8%	4%	x	u	0%	x
SMILES	Rab9 prom act	ELG1 genotoxic	Luc counter	FLuc counter	NPC1 promoter act	SMN2 splice enh
Cn1cccc1C(=O)OCC(=O)Nc1ccc2c(c1)CCC2	u	21µM*	15%	u	u	20%
COc1ccc(-n2c(C)cc(C(=O)NC3CCCCC3)c2C)cc1	3.5µM*	26%	-5%	13µM*	u	u
O=S(=O)(Cc1ccccc1)N1CCN(Cc2ccc(Br)cc2)CC1	21%	16µM*	x	u	u	x
COC(=O)c1cc(OC)c(OC)cc1NC(=O)c1cc(-c2ccccc2)nc2ccccc12	-9%	1%	-2%	2%	-7%	-26%
O=C(OCC(=O)c1ccccc1Cl)c1cnccn1	2%	1%	-3%	u	-6%	-6%
Cc1cccc(N=Nc2c(C)[nH]n(C(N)=S)c2=O)c1C	4µM*	u	-1%	12µM*	u	u
O=C(Oc1cccnc1)c1ccccc1[N+](=O)[O-]	-1%	0%	3%	-2%	3%	30%
CCOC(=O)C(C)n1nc(C)c2sc3ccccc3c2c1=O (stereo unspecified)	9%	-6%	-2%	-2%	-7%	16%
NC(=S)n1[nH]c(-c2ccc([N+](=O)[O-])cc2)c(N=Nc2cccc(Cl)c2)c1=O	-22%	-20%	3%	-17%	-14%	-62%
CCC(=O)Nc1ccc(C(=O)COC(=O)Cc2ccsc2)cc1	3%	1%	x	11µM*	-5%	x
COc1cccc(C(=O)O/N=C(\N)c2ccc(C)cc2)c1	26%	u	x	1.9µM*	3.2µM*	x
C=CCN(C(=O)Cc1cccs1)c1nc(-c2ccc(S(C)(=O)=O)cc2)cs1	u	0%	x	17µM*	u	x
CCCCCC(=O)Nc1ccc(N2CCN(CC)CC2)c(Cl)c1	28%	18µM*	0%	u	u	u
O=C(COC(=O)c1ccccc1Br)NCCc1ccc(F)cc1	2%	1%	-1%	-13%	-3%	2%
O=C(Nc1nc2ccccc2[nH]1)c1ccc(Br)o1	u	u	-15%	9.5µM*	u	13µM*
COc1ccc(Cl)cc1Nc1nc(-c2sc(NC(=O)c3ccccc3)nc2C)cs1	-3%	-5%	-5%	0%	-8%	-36%
CCc1ccc(/C=C2\SC(=S)N(CCCC(=O)Nc3ccc(C(=O)O)cc3)C2=O)cc1	-33%	7%	x	4.8µM*	-22%	x
CCOC(=O)C(Cc1c[nH]c2ccccc12)NC(=O)c1ccco1 (stereo unspecified)	-10%	20%	-6%	21µM*	1%	-9%
CCCc1ccc(C(=O)Cn2nc(C(=O)O)c3ccccc3c2=O)cc1	0%	0%	1%	u	-1%	-4%
S=c1[nH]nc(-c2ccncc2)n1/N=C/c1cn(-c2ccccc2)nc1-c1ccccc1	u	17%	x	2.7µM*	21%	x
S=C(Nc1ccc2nsnc2c1)NC1CCCCC1	19%	-2%	1%	21µM*	20%	u
COc1ccc(/C(C)=N/NC(=O)c2ccccc2OCc2ccccc2)c(OC)c1	u	u	-5%	19µM*	u	13µM*
CCC(NS(=O)(=O)c1cccs1)c1ccc(C)cc1 (stereo unspecified)	-2%	1%	x	-9%	2%	x
CCc1ccc(-c2cc(N)n(-c3ccccc3)n2)cc1	1.3µM*	2.6µM*	-14%	1.7µM*	0.56µM*	5µM*
Cc1ccc(C(=O)NC(CCc2ccccc2)C(=O)O)cc1 (stereo unspecified)	x	-3%	x	x	x	x

Source: PubChem BioAssay (National Center for Advancing Translational Sciences (NCATS))
